This is part of a sample that, as a whole, favours compounds with a hit. Of some 83,000 tested, about 20% had one in any assay.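 For each line, cells grew in 96-well plates with the test compound present at a single concentration for 48 hours.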 A number with no mark means an inactive call. Calls of active or inactive are those of the source. Rule for the calls: active = growth percent below 10; inactive = the rest.
Each compound was assayed on HCC-2998 colon (assay: NCI-60 one-dose screen, 48 h (100 = growth as untreated, 0 = no growth, -100 = all killed)). Conditions: 10 µM.

Row | Structure (SMILES) | growth
1 | O=C(/C=C/c1ccco1)c1nc2ccccc2n1Cc1ccc(Br)cc1 | 12.7%
2 | O=C(/C=C/c1ccco1)c1nc2ccccc2n1Cc1ccc(F)cc1 | 57%
3 | COc1cc2cc(C(=O)N3C[C@@H](CCl)c4c3cc(OC(=O)N3CCN(C)[C@@H]5CSSC[C@@H]53)c3ccccc43)[nH]c2c(OC)c1OC | -53.8% (active)
4 | C#CC[Se]C(=O)c1ccc2n[se]nc2c1 | 95.8%
5 | O=C(/C=C/c1ccc(Cl)cc1Cl)c1nc2ccccc2n1Cc1ccc(F)cc1 | 27.3%
6 | O=C(/C=C/c1ccc(Cl)cc1)c1nc2ccccc2n1Cc1ccc(Br)cc1 | 65.3%
7 | CCOP(=O)(OCC)C(NC(C)=O)C(=O)SCCN (centres undefined) | 104%
8 | COc1cc2cc(C(=O)N3C[C@@H](CCl)c4c3cc(OC(=O)N3CCN(C)[C@@H]5CSSC[C@H]53)c3ccccc43)[nH]c2c(OC)c1OC | -79.9% (active)
9 | COc1ccc2cc([C@H](C)C(=O)[Se]CCC#N)ccc2c1 | 10.1%
10 | CC12OOC(C)(OO1)C2CCC(=O)OCCNc1ccnc2cc(Cl)ccc12 (centres undefined) | 88.5%
11 | CC(C)N=C([Se])NC(=O)c1cccs1 | 27.6%
12 | Cc1ccc2[nH]c(=S)n(-c3ccc(F)cc3)c(=O)c2c1 | 111%
13 | CCOC(=O)C1=C(Nc2ccccc2)C(=O)OC12C(=O)Nc1ccccc12 (centres undefined) | 115%
14 | CC12CCC3(CCC(=O)NCCCNc4ccnc5cc(Cl)ccc45)[C@@](C)(OO[C@]3(C)O1)O2 | 22.8%
15 | CC[C@]12C=CCN3CC[C@@]4(c5ccc(OC)cc5N(C)[C@H]4[C@@](O)(C(=O)OC)[C@@H]1OC(=O)CCCC[P+](C1CCCCC1)(C1CCCCC1)C1CCCCC1)[C@@H]32 | -87.8% (active)
16 | CC(=O)Oc1ccccc1C(=O)[Se]C(=NC(C)C)NC(C)C | -91% (active)
17 | COCCOCCOCCOc1ccc(-n2cc(CCCN(CCNc3ccnc4cc(Cl)ccc34)C(=O)CCC(=O)O[C@@H]3O[C@@H]4OC5(C)CC[C@H]6[C@H](C)CC[C@@H]([C@H]3C)[C@@]46OO5)nn2)cc1 | 67.2%
18 | C[C@H]1[C@@H](CC(=O)N[C@@H](Cc2coc3ccccc23)B(O)O)O[C@@H]2OC3(C)CC[C@H]4[C@H](C)CC[C@@H]1[C@@]24OO3 | -97.2% (active)
19 | COP(=O)(CC(F)(F)C(F)(F)F)OC | 91%
20 | CC12OOC(C)(OO1)C2CCC(=O)NCCNc1ccnc2cc(Cl)ccc12 (centres undefined) | 99.7%

Row | Structure (SMILES) | growth
21 | CC[C@]12C=CCN3CC[C@@]4(c5ccc(OC)cc5N(C)[C@H]4[C@@](O)(C(=O)OC)[C@@H]1OC(=O)CCC[P+](c1ccc(C)cc1)(c1ccc(C)cc1)c1ccc(C)cc1)[C@@H]32 | -91.4% (active)
22 | CC(C)N=C([Se])NC(=O)c1ccccc1 | -35.5% (active)
23 | CC[C@]12C=CCN3CC[C@@]4(c5ccc(OC)cc5N(C)[C@H]4[C@@](O)(C(=O)OC)[C@@H]1OC(=O)CCC[P+](C1CCCCC1)(C1CCCCC1)C1CCCCC1)[C@@H]32 | -92.6% (active)
24 | CC1=C(COCCOC(=O)c2ccc(S(=O)(=O)F)cc2)C2=C(C)C3(CC3)[C@@](C)(O)C(=O)C2=C1 | -83.5% (active)
25 | CC[C@]12C=CCN3CC[C@@]4(c5ccc(OC)cc5N(C)[C@H]4[C@@](O)(C(=O)OC)[C@@H]1OC(=O)CCCC[P+](c1ccc(OC)cc1)(c1ccc(OC)cc1)c1ccc(OC)cc1)[C@@H]32 | -88.4% (active)
26 | CC1=C(CCC=NNC(N)=O)C2=C(C)C3(CC3)[C@@](C)(O)C(=O)C2=C1 | -87% (active)
27 | CC[C@@]12CC(C(=O)OC)=C3Nc4cc5c(cc4[C@@]34CCN(C[C@H]3O[C@H]31)[C@@H]24)[C@@H]1[C@H](O5)[C@@H](O)[C@@]2(CC)CC(C(=O)OC)=C3Nc4cc(OC)ccc4[C@@]34CCN1[C@@H]24 | -65% (active)
28 | CCOP(=O)(CC(F)(F)C(F)(F)F)OCC | 86.3%
29 | CC1=C2C(=C[C@@](C)(COP(=O)(Oc3ccccc3)Oc3ccccc3)[C@@H]2O)C(=O)[C@@](C)(O)C12CC2 | -85.5% (active)
30 | CC(=O)Oc1ccccc1C(=O)NC([Se])=NC1CCCCC1 | 28.1%
31 | C[C@H]1[C@H](OC(=O)CCC(=O)N(CCCc2cn(-c3ccc(CN4CCOCC4)cc3)nn2)CCNc2ccnc3cc(Cl)ccc23)O[C@@H]2OC3(C)CC[C@H]4[C@H](C)CC[C@@H]1[C@@]24OO3 | 40.1%
32 | O=C(/C=C/c1ccc(Cl)cc1)c1nc2ccccc2n1Cc1ccc(F)cc1 | 32.5%
33 | CC1=C(CCC=O)C2=C(C)C3(CC3)[C@@](C)(O)C(=O)C2=C1 | -91.6% (active)
34 | O=C(NC([Se])=NC1CCCCC1)c1ccc2c(c1)OCO2 | 74.1%
35 | C[C@H]1[C@H](OC(=O)CCC(=O)N(CCCc2cn(-c3ccc(C#N)cc3)nn2)CCNc2ccnc3cc(Cl)ccc23)O[C@@H]2OC3(C)CC[C@H]4[C@H](C)CC[C@@H]1[C@@]24OO3 | 70.3%
36 | C[C@H]1[C@@H](Oc2ccc(-c3cn(-c4ccnc5cc(Cl)ccc45)nn3)cc2)O[C@@H]2OC3(C)CC[C@H]4[C@H](C)CC[C@@H]1[C@@]24OO3 | 48.8%
37 | COc1ccc(/C=C/C(=O)c2nc3ccccc3n2Cc2ccc(Br)cc2)cc1 | 54.2%
38 | COC(=O)CCn1c(-c2ccc(-n3cc(-c4ccc(O[C@H]5O[C@@H]6OC7(C)CC[C@H]8[C@H](C)CC[C@@H]([C@H]5C)[C@@]68OO7)cc4)nn3)cc2)nc2ccccc21 | 38.5%
39 | C[C@H]1[C@H](OC(=O)CCC(=O)N(CCCc2cn(-c3ccc([N+](=O)[O-])cc3)nn2)CCNc2ccnc3cc(Cl)ccc23)O[C@@H]2OC3(C)CC[C@H]4[C@H](C)CC[C@@H]1[C@@]24OO3 | 49.9%
